Experimental data reported in publication PMC4336329 (PLoS ONE, 2015).
The campaign covered roughly 310,000 compounds. About 14,000 (4.5%) showed an effect of 50% or more. The effect is printed as a negative number. The sample holds strong results, similar compounds and a random draw of the others, so the mix is not that of the screen.

Target: human ether-à-go-go-related gene (hERG) potassium channel (human, UniProt Q12809)
Assay: primary screen, population patch clamp on CHO cells stably expressing hERG; higher = less effect of the substance
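Note: peak tail current of the secondary pulse compared with the same well before compound.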

human ether-à-go-go-related gene (hERG) potassium channel, sequence (Q12809 whole entry, looked up): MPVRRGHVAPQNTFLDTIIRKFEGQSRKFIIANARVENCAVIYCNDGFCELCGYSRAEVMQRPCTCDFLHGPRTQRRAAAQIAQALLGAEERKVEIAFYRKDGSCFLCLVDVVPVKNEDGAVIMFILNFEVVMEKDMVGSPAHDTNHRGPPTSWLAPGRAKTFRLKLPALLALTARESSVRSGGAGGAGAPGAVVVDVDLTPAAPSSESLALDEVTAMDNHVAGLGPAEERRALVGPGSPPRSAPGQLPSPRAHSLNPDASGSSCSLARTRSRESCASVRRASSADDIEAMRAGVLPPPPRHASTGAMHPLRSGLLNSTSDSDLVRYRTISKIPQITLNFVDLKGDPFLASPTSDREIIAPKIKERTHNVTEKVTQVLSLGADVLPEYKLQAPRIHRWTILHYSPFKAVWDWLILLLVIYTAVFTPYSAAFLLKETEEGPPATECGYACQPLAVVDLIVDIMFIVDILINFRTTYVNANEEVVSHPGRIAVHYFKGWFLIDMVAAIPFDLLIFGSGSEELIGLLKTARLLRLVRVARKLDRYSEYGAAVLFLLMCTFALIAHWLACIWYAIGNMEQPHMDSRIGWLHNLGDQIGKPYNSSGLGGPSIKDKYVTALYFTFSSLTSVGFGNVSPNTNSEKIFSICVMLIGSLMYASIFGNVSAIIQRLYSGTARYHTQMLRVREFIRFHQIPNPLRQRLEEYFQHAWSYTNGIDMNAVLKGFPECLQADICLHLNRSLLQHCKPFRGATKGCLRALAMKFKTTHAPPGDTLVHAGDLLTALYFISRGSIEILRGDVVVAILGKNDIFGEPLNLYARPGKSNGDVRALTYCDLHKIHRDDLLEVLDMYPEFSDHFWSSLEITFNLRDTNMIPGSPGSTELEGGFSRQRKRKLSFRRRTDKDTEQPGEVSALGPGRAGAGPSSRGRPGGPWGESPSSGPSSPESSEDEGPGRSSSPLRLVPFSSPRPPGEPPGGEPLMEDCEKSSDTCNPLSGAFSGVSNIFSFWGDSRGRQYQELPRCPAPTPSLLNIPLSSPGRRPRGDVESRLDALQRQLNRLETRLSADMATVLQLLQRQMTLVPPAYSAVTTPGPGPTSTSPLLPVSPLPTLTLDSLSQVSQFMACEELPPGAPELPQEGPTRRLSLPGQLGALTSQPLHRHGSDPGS

Row | Compound | hERG current change (%, negative = inhibition) at 10uM [%]
1 | Brc1ccc(C2C3=C(Nc4ncnn42)c2ccccc2OC3c2ccncc2)cc1 (stereo not shown) | -32
2 | O=C(CSc1nnc(-c2cccnc2)n1-c1ccccc1)Nc1ccccn1 | -41
3 | Cc1ccc(C2(C)NC(=O)N(CC(=O)Nc3ccccc3C(=O)N3CCCCC3)C2=O)cc1 (stereo not shown) | 6.74
4 | N#Cc1nc(COc2ccc(Br)cc2)oc1NCCCn1ccnc1 | -63.2
5 | COc1ccc(C(Nc2cccc([N+](=O)[O-])c2)P(=O)(OC(C)C)OC(C)C)cc1 (stereo not shown) | -31.5
6 | C=CCOC(=O)C1=C(C)NC(SCC(=O)N(CC)CC)=C(C#N)C1c1ccco1 (stereo not shown) | -51.3
7 | CCSc1nc(-c2ccccc2)nc2c1CCCC2 | 7.26
8 | CCCCCn1c(SCC2CCCO2)nc2cc(C(=O)N3CCC(C(N)=O)CC3)ccc2c1=O (stereo not shown) | -64.7
9 | O=C(CCCc1ccccc1)Nc1ccnn1C1CCN(Cc2ccc(CO)o2)CC1 | -10.5
10 | O=c1c2ccccc2[nH]c(=S)n1-c1ccc2c(c1)OCO2 | 13.1
11 | Clc1ccc(OCCn2ccnc2)c(Cl)c1 | -18.9
12 | CN(c1ccccc1)c1ncccn1 | 18
13 | C=C1C(=O)O[C@@H]2C[C@@H](C)[C@H]3C=CC(=O)[C@]3(O)C[C@@H]12 | 19.3
14 | CC(C)Oc1ccccc1C1Nc2ccccc2C(=O)N1c1ccc2c(c1)OCCO2 (stereo not shown) | 3.43
15 | COc1cc(C(=O)NCc2ccco2)c(Br)c(OC)c1OC | -4.22
16 | CCn1cc(CNCc2cn[nH]c2-c2cc3ccccc3o2)cn1 | -14.1
17 | COc1ccc(CN2CCC(C(=O)c3cccc(Cl)c3)CC2)cc1 | -78.7
18 | CC(OC(=O)c1ccccc1NCc1ccco1)C(=O)Nc1ncc(Cl)cc1Cl (stereo not shown) | 2.95
19 | Cc1ccc2nc(N(CCCN(C)C)C(=O)CS(=O)(=O)c3ccccc3)sc2c1.Cl | -22.7
20 | NC(=O)C1(N2CCCCC2)CCN(C2CC(=O)N(Cc3cccs3)C2=O)CC1 (stereo not shown) | 6.12
21 | CCN(CC)CCCC(C)NC(=O)c1ccc(C(F)(F)F)cc1.Cl (stereo not shown) | -7.01
22 | CCOc1cccc(CN2CCC(n3nccc3NC(=O)c3ccc4c(c3)OCO4)CC2)c1 | -43.2

Row | Compound | hERG current change (%, negative = inhibition) at 10uM [%]
23 | CCC(=O)c1ccc(OCC(O)CN2CCN(S(=O)(=O)N3CCCCC3)CC2)cc1 (stereo not shown) | -55.1
24 | Cc1ccc(Cl)cc1N1CCN(Cc2nnnn2Cc2ccco2)CC1 | -37.9
25 | COc1cc(NS(=O)(=O)c2ccc(N/C=C(\C=O)c3nc4cc(Cl)ccc4o3)cc2)nc(OC)n1 | -2.34
26 | CCCSc1cc(Cl)nc(N)n1 | -9.06
27 | COc1cccc(NC(=O)CN2CCN(CC(=O)Nc3ccccc3Cl)CC2)c1 | -61
28 | CN(CC(=O)Nc1ccncc1)S(=O)(=O)c1ccc(Cl)cc1 | -5.97
29 | CCC(C)NC(=O)CN1C(=O)NC2(CCOc3ccccc32)C1=O (stereo not shown) | -9.56
30 | CC(=O)c1c(C)[nH]c(C(=O)NCCC2=CCCCC2)c1C | 4.77
31 | C/C(=N\Nc1nc2ccccc2[nH]1)c1cccs1 | -19.2
32 | CC(C)OC(=O)c1cc2c(ccn2-c2ccc(F)cc2)n1CC(=O)N1CCN(C(=O)c2ccco2)CC1 | -69.2
33 | CCCCn1cnc2c(c(-c3ccccc3)c(-c3ccccc3)n2Cc2ccco2)c1=N | -75.1
34 | COc1ccc(C(CNC(=O)c2cccc(S(=O)(=O)Nc3ccccc3OC)c2)N2CCOCC2)cc1 (stereo not shown) | -46.1
35 | CCOC(=O)CSc1ncc(-c2ccccc2)nn1 | -6.58
36 | CCO[C@@H]1OC(C(=O)N2CCOCC2)=C[C@H](c2cn(C(C)=O)c3ccccc23)[C@H]1CCCO | -20.3
37 | COc1cc(/C=N/NC(=O)c2nnn(-c3nonc3N)c2C(C)C)ccc1O | -2.72
38 | CSc1ccc(CCNC(=O)c2ccc(CS(=O)Cc3ccccc3Cl)o2)cc1 (stereo not shown) | -2.87
39 | O=C(c1cccc(S(=O)(=O)N2CCOCC2)c1)N(Cc1ccco1)Cc1cccs1 | -68.5
40 | O=C(CN1CCC(c2nc3ccccc3s2)CC1)N1CCCCC1 | -33.5
41 | O=C1c2ccccc2C(=O)N1CCCCSc1nnnn1-c1ccccc1 | -51.7
42 | Cc1cccc(-c2noc(CNC(=O)Nc3ccc(F)cc3)n2)c1 | 8.56
43 | CC#CC[N+](C)(C)CCCCCCCCCC.[Br-] | -48.8
44 | Cl.O=C(OCCN1CCOCC1)c1cccs1 | 6.58

Row | Compound | hERG current change (%, negative = inhibition) at 10uM [%]
45 | O=C(c1cccc(N2C(=O)c3ccccc3C2=O)c1)N1CCCCCC1 | 2.21
46 | O=C(Nc1ccnn1C1CCN(Cc2ccc(C#CCCO)cc2)CC1)c1cccc(F)c1 | -77.3
47 | CCn1cc(CN2CCC(n3nccc3NC(=O)CCCc3ccccc3)CC2)c(C)n1 | -28.4
48 | Cc1ccc(C(=O)Nc2ncc(Cc3ccc(F)cc3)s2)o1 | -2.85
49 | COc1ccc(OC)c(/C=C2\Oc3cc(OCC(=O)N4CC(O)C[C@H]4C(=O)O)ccc3C2=O)c1 (stereo partly shown) | 4.97
50 | CCCn1c2ccccc2c2nnc(SCC(=O)Nc3cc(C)on3)nc21 | -0.11
51 | C=CCn1c(=O)c2ccccc2n2c(SCC(N)=O)nnc12 | 2.96
52 | Cc1ccc(C2CC(c3ccccc3)n3ncnc3N2)cc1 (stereo not shown) | -1.18
53 | O=C(COC(=O)c1ccccc1C(=O)N1CCN(c2ccc(F)cc2)CC1)NCc1ccccc1 | -73.6
54 | Cl.O=C(CN1C2=NCCN2c2ccccc21)c1ccco1 | -20.7
55 | C=C1C(=O)O[C@H]2C1CC[C@@](C)(O)C13C=CC(C)(C21)C1(C3)C(=O)O[C@@H]2C3C(C)=CCC3[C@](C)(O)C[C@H](OC(C)=O)C21 (stereo partly shown) | 2.81
56 | Cc1cccc(N(C(=O)CNC(=O)c2cccs2)C(C(=O)NC2CCCC2)c2cccnc2)c1 (stereo not shown) | 1.66
57 | CC(=O)c1c(C)oc2c1cc(NS(=O)(=O)c1ccc(C(=O)O)cc1)c1ccccc12 | 14.3
58 | Cn1cnnc1Sc1ccc(C(=O)NCCC(c2ccccc2)c2ccccc2)cc1[N+](=O)[O-] | -74.3
59 | Br.c1ccc(CN2CCC(N=C3NN=C(c4ccc5c(c4)OCCO5)CS3)CC2)cc1 | -43.1
60 | COCCNC(=O)CSc1nc2cc3c(cc2c(=O)n1Cc1ccco1)OCO3 | -27.4
61 | C=CCn1c(O)c(N=O)c2cc(C)ccc21 | -8.69
62 | COc1ccc(Nc2nc(N)nc(CSC(=S)N3CCN(C)CC3)n2)cc1 | -12.5
63 | O=C(CCc1nnc2n(Cc3ccc(F)cc3)c(=O)c3ccccc3n12)NCCN1CCOCC1 | -20.3
64 | c1csc(-c2nnc(NC3CCCCC3)c3ccccc23)c1 | -75.4
65 | O=C(Nc1ccc(-c2cn3ccccc3n2)cc1)c1ccco1 | -11.4
66 | CC(C)Cn1c(SCC(=O)N2CC(=O)Nc3ccccc32)nc2ccccc21 | 4.27

Row | Compound | hERG current change (%, negative = inhibition) at 10uM [%]
67 | CCNC(=O)C(C)Oc1ccc(Cl)cc1Cl (stereo not shown) | 9.68
68 | COc1ccc(C2(C(=O)NCCCN3CCOCC3)CCOCC2)cc1.Cl | 10.6
69 | O=C(NCCN1CCCCC1)c1cc(Cl)ccc1Cl | 1.65
70 | CCOc1ccc(CNC(=O)CCC(=O)N2Cc3ccccc3Oc3ncccc32)cc1 | -51.1
71 | O=[N+]([O-])c1ccccc1NCc1ccccc1Cl | -4.13
72 | N#Cc1nc(-c2ccc(F)cc2)oc1NCCN1CCOCC1 | -0.823
73 | CCCCN(C)C1=Nc2cccc3cccc1c23 | -72
74 | Fc1ccc2nc(N3CCCCC3)sc2c1 | 5.89
75 | C/C(=N\O)c1ccc2c3ccccc3n(C)c2c1 | 25.3
76 | CC(C)Cc1nnc(NC(=O)CCC(=O)N2CCN(c3ccc(Cl)cc3)CC2)s1 | -3.51
77 | CC1=Nc2ccccc2/C1=C/c1sc(=N)n(-c2nccs2)c1O | 10.5
78 | O=[N+]([O-])c1ccc(C[n+]2cccc3ccccc32)cc1.[Cl-] | -3.07
79 | COc1ccc(C(=O)C2CCCN(C(=O)c3cccc(Cn4cccn4)c3)C2)cc1F (stereo not shown) | -14.5
80 | CN(C)C(=O)c1ccc(NC(=O)c2cccc(S(=O)(=O)N3CCCc4ccccc43)c2)cc1 | -8.06
81 | CCOc1ccccc1C(=O)NC1CCN(CC(=O)Nc2cc(OC)ccc2OC)CC1 | -77.2
82 | O=C(CSc1nnc(NC(=O)c2cccc(F)c2)s1)NC1CCCC1 | 13.9
83 | Cc1noc(/C=C/Nc2ccc(F)cc2F)c1[N+](=O)[O-] | 12.1
84 | O=C(CN(c1ccc(F)cc1)S(=O)(=O)c1ccc2c(c1)OCCO2)Nc1ccc2c(c1)OCO2 | 14.4
85 | COC(=O)C1=CO[C@@H](O[C@@H]2O[C@H](CO)[C@@H](O)[C@H](O)[C@H]2O)[C@H]2[C@@H]1C(=O)C[C@@H]2C | 23.3
